Laboratory results as given in PubChem BioAssay AID1851 (National Center for Advancing Translational Sciences (NCATS), 2009).
“And” between values parts separate entries of the source, which are not always exact repeats. Equal entries are not always repeated. In all, about 16,000 compounds went through this assay and about 5,700 (36%) were called active. Roughly 24% stayed inconclusive and do not appear here. Some of the results follow. Values without a mark were called inactive. The call rests on the fitted dose curve; in most records, active means well fitted curve in the direction sought with a large enough effect; inconclusive means small, poorly fitted or top-dose-only effect, or effect the other way; inactive means no such curve, though single readings can be large or run the other way.

What follows are molecules tested against Cytochrome P450 1A2 (Homo sapiens) (UniProt P05177) (assay: Cytochrome panel assay with activity outcomes). Conditions: recombinant CYP, pro-luciferin dealkylation, luminescence, p450-cyp1a2; series mostly up to 57.1 µM; activity, negative = inhibition: at the top concentration.
Sequence of Cytochrome P450 1A2 (Homo sapiens) (P05177 whole entry, looked up): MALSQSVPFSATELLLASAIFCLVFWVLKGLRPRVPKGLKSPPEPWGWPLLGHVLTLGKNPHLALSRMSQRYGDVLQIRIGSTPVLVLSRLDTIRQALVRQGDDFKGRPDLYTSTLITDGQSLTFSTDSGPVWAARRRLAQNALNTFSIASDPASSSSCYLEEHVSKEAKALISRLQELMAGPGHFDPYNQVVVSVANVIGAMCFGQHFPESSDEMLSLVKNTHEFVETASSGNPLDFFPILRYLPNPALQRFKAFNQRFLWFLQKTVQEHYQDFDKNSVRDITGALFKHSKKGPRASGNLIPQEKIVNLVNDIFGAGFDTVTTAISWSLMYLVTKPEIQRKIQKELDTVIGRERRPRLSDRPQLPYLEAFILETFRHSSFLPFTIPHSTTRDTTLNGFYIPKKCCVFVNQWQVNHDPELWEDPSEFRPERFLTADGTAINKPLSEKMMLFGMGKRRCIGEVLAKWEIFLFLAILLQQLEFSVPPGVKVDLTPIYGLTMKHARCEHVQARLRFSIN
On the % scale 0 is the no-effect control and ±100 the full control effect.

| SMILES | activity, negative = inhibition | AC50 |
| --- | --- | --- |
| C[C@@H](COc1ccc(/C=C\c2ccccc2)cc1)[N+](C)(C)C | -18.1% |  |
| Cn1c(=O)n(C)c2cc([N+](=O)[O-])c(N3CCN(C(=O)c4ccccc4Cl)CC3)cc21 |  | inactive |
| O=C(OCC(=O)c1ccc([N+](=O)[O-])cc1)/C(=C\c1ccc(Cl)cc1)NC(=O)c1ccccc1 |  | 12.6 µM (active) |
| OC[C@@H]1O[C@@H](N2CCN([C@@H]3O[C@@H](CO)[C@@H](O)[C@H](O)[C@H]3O)CC2)[C@@H](O)[C@H](O)[C@H]1O | -9.68% [at 2.29 µM] |  |
| Cc1cccc(C)c1NC(=O)[C@H](C)N | -13.8% [at 25.6 µM] |  |
| CC(C)(C)n1nc(-c2ccc(Cl)cc2)c2c(N)ncnc21 |  | 1 µM (active) |
| Oc1cc(O)c2c(c1)O[C@H](c1ccc(O)c(O)c1)[C@H](O)C2 |  | inactive |
| COc1cc2c3cc1Oc1c(OC)c(OC)cc4c1[C@@H](Cc1ccc(O)c(c1)Oc1ccc(cc1)C[C@@H]3N(C)CC2)CN(C)C4 | -11.1% [at 11.4 µM] |  |
| Cc1nnc(-c2cccc(Br)c2)c2cn(-c3ccc(Br)cc3)nc12 |  | 0.891 µM (active) |
| O=C(O)CC12C[C@H]3C[C@@H](CC(O)(C3)C1)C2 | -11.2% [at 11.4 µM] |  |
| Cc1ccc(S(=O)(=O)Oc2ccc(/C=C(/NC(=O)c3ccccc3)C(=O)Nc3ccccc3)cc2)cc1 | 2.92% |  |
| Cc1cc(C)c(Cn2cnc(-c3ccc([N+](=O)[O-])cc3)c2)c(C)c1 |  | 15.8 µM (active) |
| CC(=O)c1c(O)cc(=O)n(-c2ccccc2)c1-c1ccc(C)cc1 | 3.8% |  |
| N#Cc1cccc(-c2nc(N3CCNCC3)c3ccccc3n2)c1 |  | 2.51 µM (active) |
| Cc1noc(C)c1C(=O)N1CCC2(CCN(C(=O)Nc3ccccc3)CC2)CC1 | -8.72% |  |
| CCCn1nnnc1-c1cc(Cl)cc(Cl)c1 |  | 2.82 µM (active) |
| Cc1noc(C)c1-c1ccc2ncnc(NCc3ccccc3)c2c1 |  | 3.16 µM (active) |
| Nc1ccc(O)c(C(=O)O)c1 | -7.04% [at 25.6 µM] |  |
| COc1cc(/C=N\NC(=O)C2C(=O)NCC2c2ccccc2)cc(OC)c1O (stereo unspecified) | -16.9% |  |
| CC1=NNC(=O)C1CCC(=O)N/N=C\c1ccccc1[N+](=O)[O-] (stereo unspecified) | -21.8% |  |
| CCCCOC(=O)Nc1ccccc1C(=O)OC |  | 2 µM (active) |

| SMILES | activity, negative = inhibition | AC50 |
| --- | --- | --- |
| O=C(NCc1cccnc1)/C(=C/c1ccc(-c2cccc(Cl)c2)o1)S(=O)(=O)c1ccccc1 |  | 25.1 µM (active) |
| CCOC(=O)Cc1csc(NC(=O)c2sc3nc4ccc(CC)cc4cc3c2N)n1 |  | inactive |
| CCCOc1ccc(C(=O)CCNc2ccc(C)c(Cl)c2)cc1 |  | 0.891 µM (active) |
| COc1cc2c(cc1OC)C(C(=O)N1CCOCC1)C(c1cccs1)N(C)C2=O (stereo unspecified) |  | inactive |
| CN(C)c1ccc(O)c2c1C[C@H]1C[C@H]3[C@@H](N(C)C)C(=O)C(C(N)=O)=C(O)[C@]3(O)C(=O)C1=C2O | -5.13% [at 25.6 µM] |  |
| Cc1ccc(OCC(=O)NC2=NCCS2)cc1 |  | 8.91 µM (active) |
| O=C(O)[C@H](CCc1ccccc1)N1C(=O)c2ccccc2C1=O | -9.63% [at 2.29 µM] |  |
| COCCn1c(=O)c(-c2ccc(F)cc2)nc2cnc(Oc3ccccc3)nc21 |  | 0.794 µM (active) |
| Cc1noc(C)c1-c1nccc(NCc2cccnc2)n1 |  | 0.158 µM (active) |
| COC(=O)N1CCC2(CC1)CN(c1ccccc1)C2 | -5.68% |  |
| CCN(CC)S(=O)(=O)N1CCC(C(=O)NCc2ccc(C)cc2)CC1 |  | inactive |
| C/C(=N/NC1=NCCN1)c1cn(C2=NCCN2)nc1C | -13.9% [at 2.29 µM] |  |
| Cc1ccc2nc(-c3ccccc3)cc(C(=O)NCCCn3ccnc3)c2c1 |  | 2.82 µM (active) |
| C=C/C(C)=C/[C@]1(C)SC(=O)C(C)=C1O | 2.06% |  |
| COCCNc1nc(-c2c(C)noc2C)nc2ccccc12 |  | 0.126 µM (active) |
| CCOc1c2ccc(C(=O)NCc3ccc(OC(F)(F)F)cc3)cc2nn1C |  | 2.82 µM (active) |
| COc1ccccc1CNc1ncnc2ccc(-c3ccc(N(C)C)cc3)cc12 |  | 0.794 µM (active) |
| CSc1c(-c2ccccc2)nc2ccc(Cl)cc2c1C(=O)O | 10.5% |  |
| c1ccc(SCCc2ccncc2)cc1 |  | 447 nM (active) and 200 nM (active) |
| O=C(c1cccc(C(F)(F)F)c1)N1CCC(O)(CS(=O)(=O)Cc2ccccc2)CC1 | 6.59% |  |
| Cn1c(=O)c2[nH]c(CS(=O)(=O)Cc3nc4c([nH]3)c(=O)n(C)c(=O)n4C)nc2n(C)c1=O | -21.1% [at 2.29 µM] |  |

| SMILES | activity, negative = inhibition | AC50 |
| --- | --- | --- |
| O=C(Nc1ncn[nH]1)c1ccc([N+](=O)[O-])cc1[N+](=O)[O-] | -24% |  |
| CCCCOC1(c2ccccc2)OC(=O)c2ccccc21 (stereo unspecified) | -28.7% |  |
| S=c1nc[nH]c2c1ncn2Cc1ccco1 | -16.3% [at 11.4 µM] |  |
| CCN1CCCC1Cn1cnc2c([nH]c3ccc(C)cc32)c1=O (stereo unspecified) |  | 15.8 µM (active) |
| CCN1CCN(C(=S)c2ccc(Br)cc2)CC1 |  | 15.8 µM (active) |
| Cn1cc(-c2nnc(-c3ccccc3)o2)c2ccccc21 |  | 2 µM (active) |
| O=C1[C@H]2CCn3c(=O)n(-c4ccccc4)c(=O)n3[C@H]2[C@H](O)[C@H]2O[C@@H]12 | -2.61% [at 11.4 µM] |  |
| CSc1nnnc2ccccc12 |  | 3.16 µM (active) |
| COCCNc1cc(-c2c(C)noc2C)ncn1 |  | 10 µM (active) |
| CC[C@@H](c1ccccc1)n1c(=O)n2n(c1=O)[C@H]1[C@H](O)[C@H]3O[C@@H]3/C(=N/OC/C=C(\C)CCC=C(C)C)[C@@H]1CC2 | -18.9% [at 11.4 µM] |  |
| O=C(CCCN1C(=O)C2C3C=CC(C3)C2C1=O)N1CCN(c2ccccc2)CC1 (stereo unspecified) | -21.3% |  |
| CS(=O)(=O)N1CCN(c2ccc(C(=O)NC3C4CC5CC(C4)CC3C5)cc2[N+](=O)[O-])CC1 (stereo unspecified) | 16.8% |  |
| C=CCNCCCCOc1c(Cl)cc(C)cc1Br |  | 0.2 µM (active) |
| COc1ccc(NC2=NC(=S)N(c3ccc(C)cc3)C23CCCCC3)cc1 |  | inactive |
| CN1CCN(CCCN2c3ccccc3Sc3ccc(Cl)cc32)CC1 |  | 1 µM (active) and 2.51 µM (active) |
| CCc1ccc(Nc2ncccc2C#N)cc1 |  | 1.26 µM (active) |
| Cc1ccc(NC(=O)c2cc(N3C(=O)C4CC=CCC4C3=O)ccc2N2CCOCC2)cc1Cl (stereo unspecified) |  | 6.31 µM (active) |
| CCOC(=O)c1c(NC(=O)c2c(Br)cnn2C)c(C#N)nn1-c1ccccc1 |  | 0.631 µM (active) |
| CO[C@H]1COC(=O)CCC[C@@H](C)[C@H](OC)COC(=O)[C@H]2CCCN2C(=O)C/C=C\[C@@H]1C | -4.29% [at 11.4 µM] |  |
